A selection: hits, their analogues and other compounds. The true share with any hit is near 1.3%.
PTHR1 agonist – agonists of human PTHR1 parathyroid hormone receptor; hit rate 0.075% among 410,000; Potency, µM (titrated, usually from 115 µM), hits mostly activators; HEK293 GP2 PTHR1 cells, GloSensor cAMP luminescence, 1 h; Q03431; note: nearly all actives have a fitted effect of over 55% in size
Target sequence (Q03431 whole entry, looked up): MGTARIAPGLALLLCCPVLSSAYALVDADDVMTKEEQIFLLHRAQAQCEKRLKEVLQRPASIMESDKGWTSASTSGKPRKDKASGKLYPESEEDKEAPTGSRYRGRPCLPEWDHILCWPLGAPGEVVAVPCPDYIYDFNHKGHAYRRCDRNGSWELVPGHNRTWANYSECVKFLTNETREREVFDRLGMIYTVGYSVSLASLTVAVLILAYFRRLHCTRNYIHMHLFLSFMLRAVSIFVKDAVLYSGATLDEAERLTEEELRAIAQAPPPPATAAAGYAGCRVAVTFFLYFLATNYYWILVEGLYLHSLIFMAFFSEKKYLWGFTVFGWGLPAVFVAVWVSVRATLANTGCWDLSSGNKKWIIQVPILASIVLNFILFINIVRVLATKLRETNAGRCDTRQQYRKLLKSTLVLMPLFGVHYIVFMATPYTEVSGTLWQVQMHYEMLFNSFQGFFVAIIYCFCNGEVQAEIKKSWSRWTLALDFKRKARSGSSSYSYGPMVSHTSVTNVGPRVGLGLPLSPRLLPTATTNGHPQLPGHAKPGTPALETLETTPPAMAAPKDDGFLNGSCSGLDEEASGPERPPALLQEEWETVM
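HEK-293-derived GP2 cells expressing PTHR1 and a GloSensor cAMP reporter, 3,000/well, plated overnight, given luciferin plus IBMX (each 0.5 mM as added) for 1 h at 37 °C, then compound for 1 h at 37 °C. Luminescence was read after 15 min at room temperature.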
Chronic BCR inh – blocks chronic active B-cell receptor signaling; ABC-DLBCL IkBa-CBG/CBR reporter, luminescence ratio, 4 h; hit rate 0.05% among 340,000; Potency, µM (series often up to 46.1 µM), usual class: inhibitors; active = well fitted inhibition curve with a large enough effect in the signal ratio, with a control signal flat, not every such curve was filed as active; inconclusive = small, poorly fitted or top-dose-only effect, or effect the other way, or a change in a side signal; the % refers to the signal ratio
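Doxycycline induced both beetle luciferases in TMD8 lymphoma cells; IKK-driven degradation limits the IkappaBalpha-fused green signal, while red luminescence normalises for cell number and nonspecific effects. Compounds tested up to 46 uM, 4 hrs.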
TCR act – activates T cell receptor signaling | primary human leukocytes, anti-CD3, IL-2 HTRF, 48 h | Potency, µM (highest dose often 9.22 µM), usual class: activators | 330,000 tested, under 10 active | AID 504894
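Readout: HTRF IL-2, Eu-cryptate/d2 antibody pair, 320nm excitation, 665nm emission. Stimulus: a-CD3 beads, no co-stimulation. Cells: primary human leukocytes. Exposure: 48 hr with compound.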
Mito fusion act – mitochondrial division inhibition or fusion activation. S. cerevisiae fusion-defective mutant growth rescue, CellTiterGlo 48 h. Potency, µM (titrated, usually from 46.1 µM), usual class: activators. hit rate 0.23% among 320,000. AID 485298; note: nearly all actives have a fitted effect of over 45% in size
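S. cerevisiae fusion-defective temperature-sensitive mutants (e.g. fzo1-1, mgm1-5) grown 48 h at 37C in YPEG (ethanol/glycerol non-fermentable) medium with 23 nl compound per well; growth rescue read as CellTiterGlo luminescence.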
IL2 activator – activates IL-2 in a cell-based reporter assay; IL-2 activation reporter assay, cell-based qHTS; stimulated with anti-CD3/CD4/CD28 beads; in transgenic mouse T cells; activation, % (series mostly up to about 46 µM); hit rate 0.065% among 360,000; in the data active = activation above about 50%; inconclusive = mostly about 30% to 49%
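Readout is EGFP and DsRed signal by fluorescent plate cytometry after 18 h at 37 degrees C. Transgenic mouse T cells (750/well) received compound for 60 min before bead stimulation (anti-CD3, anti-CD4, anti-CD28); memory T cells served as non-tolerant control.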
BRCA1 expr act – increases BRCA1 expression; Potency, µM (top dose mostly 46.1 µM), actives largely listed as activators; hit rate 1.1% among 380,000; MCF7-BRCA1-FFLuc reporter, luminescence, 48 h; response scale: scaled: vehicle 0%, 10 µM genistein 100%; note: nearly all actives have a fitted effect of over 80% in size
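Luminescence from a BRCA1-driven firefly luciferase in MCF7 cells was read after 48 h compound exposure at 37 C. Data normalized against DMSO and a 10microM genistein activation control, then curve-fitted across the titration.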
Each line names hits and unclear results; the compound was inactive in the other large screens. Unless noted, calls come from the whole dose curve; as a rule, active = well fitted curve in the direction sought with a large enough effect; inconclusive = small, poorly fitted or top-dose-only effect, or another doubt; inactive = no such curve, though single readings can be large; an effect the other way counts as inactive or inconclusive.

O=C(c1nc2ccc(Cl)cn2c1CNCCc1cnccn1)N1CCCCCCC1	none
O=C(Nc1ccc2ccccc2c1)c1cccnc1	Chronic BCR inh inconclusive, BRCA1 expr act inconclusive
COc1ccc(C2=NN(C(=O)c3cccs3)C(c3ccc(OC)cc3)C2)cc1 (stereo not drawn)	Chronic BCR inh inconclusive, TCR act inconclusive, Mito fusion act 11µM
CCN(C[C@H]1N[C@@](Cc2ccccc2)(C(=O)OC)[C@H]2C(=O)N(C)C(=O)[C@@H]12)C(=O)Nc1ccccc1	none (no result: Mito fusion act)
CCCN(CC(=O)Nc1ccc(F)c(F)c1F)C(=O)c1ccc(N2CCCC2=O)cc1	none
Cn1c2ccccc2c(=O)c2ccc(C#Cc3ccc(N)cc3)cc21	none
COC1=CC(=O)OC(c2ccc(C#N)cc2)C1 (stereo not drawn)	none (no result: Chronic BCR inh, TCR act, Mito fusion act, BRCA1 expr act)
Cc1cc(Cl)ccc1OCc1cc(=O)n2c3c(sc2n1)CCCC3	none (no result: Chronic BCR inh, TCR act, Mito fusion act, IL2 activator)
CCOP(=O)(OCC)C(NC(=O)/C=C/c1ccc(OC)cc1)c1ccccc1 (stereo not drawn)	none
O=C(/C=C/c1ccc(F)cc1)NCc1cccs1	Chronic BCR inh inconclusive, BRCA1 expr act 14.1µM
Nc1ccc(CCc2nc3ccccc3o2)cc1	Chronic BCR inh inconclusive, BRCA1 expr act 2.8µM (no result: TCR act)
COc1ccc(-c2cn(-c3ccccc3)nc2CO)cc1	Chronic BCR inh inconclusive, BRCA1 expr act inconclusive
N/C(=N\OC(=O)COc1ccc(Cl)cc1Br)c1ccncc1	BRCA1 expr act 2.51µM
C/C(=N/OC(=O)C1CC1)c1cc(-c2ccc(Cl)cc2)no1	Chronic BCR inh inconclusive, BRCA1 expr act 4µM
CCOc1ccc(C2C=C(c3ccc(C)cc3)Nc3nnnn32)cc1 (stereo not drawn)	Chronic BCR inh inconclusive (no result: TCR act)
COc1cc2c3nnc(-c4ccccc4)c-3cn(Cc3ccc(F)cc3)c2cc1OC	none
Nc1ccc(CCCC(=O)NCc2cccnc2)cc1	none (no result: Chronic BCR inh, TCR act, Mito fusion act)
COc1ccc(Br)c(C(=O)N(C)CC(=O)Nc2ccc(N3CCOCC3)cc2)c1	none
O=C(C[C@@H]1C/C=C\CC[C@@H](Cc2ccc(F)cc2)C(=O)OC[C@@H]2CCCN2C1=O)N[C@H](CO)Cc1ccccc1	none (no result: Mito fusion act)
CCN(CC)c1ccc(/C=N/N2CCOCC2)c(O)c1	Chronic BCR inh inconclusive, BRCA1 expr act 6.31µM
COc1ccccc1NC(=O)Nc1ccc(N2CCOCC2)cc1	Chronic BCR inh inconclusive, BRCA1 expr act 7.1µM
C/C(N)=C(/C#N)C(=O)CSc1nnc(Nc2cccc(C)c2C)s1	BRCA1 expr act 11µM
O=C(CCNC(=O)c1ccccc1Cl)Nc1ccc(Cl)c(C(F)(F)F)c1	Mito fusion act 35µM
CCN1/C(=C/c2ccc3cc(C)cc(C)c3[n+]2CC)Sc2cc(C)ccc21	Chronic BCR inh inconclusive
COc1ccc(OC)c(-c2csc(NC(=O)c3ccc4c(c3)OCO4)n2)c1	BRCA1 expr act inconclusive
Nc1ncnc2c1[nH]c(=S)n2C1OC(CO)C(O)C1O (stereo not drawn)	none (no result: PTHR1 agonist, Chronic BCR inh, TCR act, Mito fusion act, IL2 activator)
NC(=O)c1c(NC(NC(=O)c2ccco2)C(=O)c2ccc(Cl)cc2)sc2c1CCCC2 (stereo not drawn)	none
NC(=NCc1ccccc1)NC(=O)c1nc(Cl)c(N)nc1N	none (no result: Chronic BCR inh)
Cc1cc(OCc2cc(C(=O)N(C)C3CCOC3)no2)cc(C)c1Cl (stereo not drawn)	BRCA1 expr act 2.8µM
Cc1ccnc(N(C(=O)Nc2ccccc2)C2=NCC(C)(C)S2)c1	BRCA1 expr act 3.2µM
O=[N+]([O-])c1ccccc1OCCNCc1ccccc1	none
CCc1ccccc1N(C)S(=O)(=O)c1ccc(-c2cc(C)no2)s1	Chronic BCR inh inconclusive
O=C(OCc1ccccc1)c1ccccc1	none (no result: Chronic BCR inh, Mito fusion act)
CCc1nnc(NC(=O)c2cccc(NC(=O)C(C)C)c2)s1	BRCA1 expr act 11µM
CCSc1nnc(NC(=O)c2cc(C)oc2C)s1	Chronic BCR inh inconclusive, BRCA1 expr act inconclusive (no result: TCR act)
CC(C)(C)CC(=O)Nc1cccc(-c2cn3cccnc3n2)c1	BRCA1 expr act 8.9µM
COc1ccc(NC(=O)Cn2c(=O)n(CCc3ccccc3)c(=O)c3c4c(sc32)CCCC4)cc1	none (no result: Chronic BCR inh, TCR act, Mito fusion act, IL2 activator)
COc1ccc(C(=O)Cc2nnc(C)s2)cc1	BRCA1 expr act 7.1µM
COc1ccc(C(=O)Nc2nnc(-c3ccccc3)s2)cc1	BRCA1 expr act 7.1µM (no result: TCR act)
CC(C)(C)c1nnc(NC(=S)Nc2ccccc2)s1	Chronic BCR inh inconclusive, BRCA1 expr act 2.8µM
O=C(NCC1CC1)Nc1cccc(Cl)c1	none
CS(=O)(=O)c1ccc(S(=O)CC(=O)Oc2ccc(Cl)cc2)c([N+](=O)[O-])c1 (stereo not drawn)	Chronic BCR inh 18µM
O=C(N[C@@H](Cc1ccccc1)C(=O)NC1CCCCCC1)c1ccco1	BRCA1 expr act 11µM
CCOC(=O)c1c(NC(=O)CC2Sc3ccc(C(F)(F)F)cc3NC2=O)sc(C)c1C (stereo not drawn)	none
